Test results published in PubChem BioAssay (NCI).
About 79,000 compounds went through this panel and 15% of them were active in at least one assay; those are over-represented in the sample as a whole. Activity calls are given as the source filed them. No stated cut-off is given here; in the data, active means growth inhibition above about 70%; inactive means the rest.

Key:
[1] = NCI Yeast Anticancer Drug Screen. Data for the mec2-1 strain (AID 157); settings: S. cerevisiae mec2-1 strain, active compounds read high
Outline: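 Test agents were screened against the mec2-1 yeast strain, with defined DNA repair or cell cycle alteration. Growth was scored as inhibition against vehicle-only controls.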

[2] = NCI Yeast Anticancer Drug Screen. Data for the rad14 strain (AID 159);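 further: 0% = growth of vehicle-treated control cultures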; settings: S. cerevisiae rad14 strain growth inhibition, active compounds read high
Outline: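 Yeast cells carrying a defined DNA-repair defect were exposed to compounds, and growth inhibition was calculated relative to vehicle-treated control cultures.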

[3] = NCI Yeast Anticancer Drug Screen. Data for the sgs1 mgt1 strain (AID 161);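 further: 0% = growth of cultures given vehicle only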; settings: S. cerevisiae sgs1 mgt1 strain, active compounds read high
Outline: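 Inhibition of yeast growth, normalised to vehicle-treated controls, is reported for a strain bearing genetic alterations in DNA damage repair.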

[4] = NCI Yeast Anticancer Drug Screen. Data for the CLN2oe strain (AID 163);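 further: 0% = growth of vehicle-only control cultures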; settings: S. cerevisiae CLN2oe strain, active compounds read high
Outline: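 Here, growth inhibition in a cell-cycle-altered yeast strain after compound exposure was quantified against vehicle control growth.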

[5] = NCI Yeast Anticancer Drug Screen. Data for the cln2 rad14 strain (AID 165);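 further: 0% = growth equal to vehicle treated cultures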; settings: S. cerevisiae cln2 rad14 strain, active compounds read high
Outline: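 Growth of compound-exposed yeast (cln2 rad14 genotype) measured and expressed as inhibition relative to vehicle.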

[6] = NCI Yeast Anticancer Drug Screen. Data for the bub3 strain (AID 167); settings: S. cerevisiae bub3 mutant strain, active compounds read high
Outline: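 Compounds were applied to a genetically altered yeast strain carrying a cell-cycle control defect. Growth inhibition was scored against vehicle-treated controls.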

[7] = NCI Yeast Anticancer Drug Screen. Data for the wt2 strain (AID 169);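 further: 0% = growth of vehicle-treated yeast cultures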; settings: S. cerevisiae wt2 strain growth inhibition, active compounds read high
Outline: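 Genetically defined yeast strains from a DNA-repair/cell-cycle panel were used. Compound-exposed yeast growth was measured, and the inhibition was calculated relative to vehicle treatment.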

[8] = NCI Yeast Anticancer Drug Screen. Data for the mlh1 strain (AID 171);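 further: 0% = growth of vehicle-treated control cultures of the same strain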; settings: S. cerevisiae mlh1 strain growth inhibition, active compounds read high
Outline: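 Here the genetically defined yeast mutant is grown with each compound, and the extent to which its growth falls below that of vehicle-exposed cells is reported.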

[9] = NCI Yeast Anticancer Drug Screen. Data for the sgs1 strain (AID 173);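 further: 0% = growth of vehicle-only control cultures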; settings: S. cerevisiae sgs1 mutant, active compounds read high
Outline: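 Relative growth inhibition, referenced to vehicle, was determined in a yeast strain with a defined alteration affecting DNA damage repair or cell cycle control after compound exposure.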

[10] = NCI Yeast Anticancer Drug Screen. Data for the mlh1 rad18 strain (AID 175); settings: S. cerevisiae mlh1 rad18 strain growth inhibition, active compounds read high
Outline: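 In this whole-cell yeast screen, a strain with altered DNA damage repair is challenged with compound, and its growth is measured against matched vehicle-treated controls.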

[11] = NCI Yeast Anticancer Drug Screen. Data for the rad18 strain (AID 177); settings: S. cerevisiae rad18 mutant growth inhibition, active compounds read high
Outline: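 Screen uses a yeast strain with a defined lesion in DNA damage repair; compound effect is read as loss of growth compared to untreated vehicle cultures.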

[12] = NCI Yeast Anticancer Drug Screen. Data for the rad52 strain (AID 147);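 further: 0% = growth of vehicle-treated control cultures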; settings: S. cerevisiae rad52 mutant growth inhibition, active compounds read high
Outline: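 Measured: yeast growth inhibition. System: strain with a defined DNA damage repair alteration. Reference: vehicle-treated control cultures.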

[13] = NCI Yeast Anticancer Drug Screen. Data for the wt1 strain (AID 149);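 further: 0% = growth of vehicle-treated wt1 cultures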; settings: S. cerevisiae wt1 strain (SPY 50644) growth inhibition, active compounds read high
Outline: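 Yeast wt1 strain exposed to compounds; growth inhibition measured relative to vehicle-treated controls.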

[14] = NCI Yeast Anticancer Drug Screen. Data for the mgt1 strain (AID 153); settings: S. cerevisiae mgt1 mutant growth inhibition, active compounds read high
Outline: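 After exposure of the mgt1 yeast mutant to compound, growth was measured and reported as inhibition compared with vehicle controls.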

[15] = NCI Yeast Anticancer Drug Screen. Data for the rad50 strain (AID 155);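 further: 0% = growth of vehicle-only cultures of the same strain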; settings: S. cerevisiae rad50 strain growth inhibition, active compounds read high
Outline: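 Yeast carrying a defined DNA repair defect were exposed to test compounds, and growth was compared with vehicle-treated controls to give percent inhibition.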

[16] = NCI Yeast Anticancer Drug Screen. Data for the rad50EPP+ strain (AID 151);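 further: 0% = growth of vehicle-treated control cultures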; settings: S. cerevisiae rad50 mutant strain, active compounds read high
Outline: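 One strain with a rad50 alteration (rad50EPP+) was compound-treated, its growth then compared to that of vehicle controls.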

[17] = at 5.0 µM (retest, dose inferred, filed as 0.5)
[18] = at 50.0 µM (retest, dose inferred, filed as 5.0)

Measured: growth inhibition

O=C1OC2C(O1)C1(Cl)C(Cl)=C(Cl)C2(Cl)C1(Cl)Cl (centres undefined)
active: [3]; [18] 74% | [3]; at 50.0 µM 87.2% | [5]; at 50.0 µM 78.5% | [6]; [18] 75% | [6]; at 50.0 µM 98% | [10]; [18] 90% | [10]; at 50.0 µM 74.2%
inactive: [1]; at 100.0 µM -3% | [2]; at 1.2 µM -4% | [2]; at 3.7 µM -6% | [2]; at 11.0 µM -3% | [2]; at 33.0 µM -7% | [2]; at 100.0 µM -1% | [3]; [17] 3% | [4]; at 1.2 µM -4% | [4]; at 3.7 µM -5% | [4]; at 11.0 µM -6% | [4]; at 33.0 µM -12% | [4]; at 100.0 µM -7% | [5]; [17] 1% | [5]; [18] 61% | [6]; at 1.2 µM -6% | [6]; at 3.7 µM -4% | [6]; [17] 0% | [6]; at 11.0 µM -9% | [6]; at 33.0 µM -10% | [6]; at 100.0 µM -19% | [7]; at 1.2 µM -13% | [7]; at 3.7 µM -5% | [7]; at 11.0 µM -6% | [7]; at 33.0 µM -7% | [7]; at 100.0 µM -7% | [8]; at 1.2 µM -1% | [8]; at 3.7 µM 0% | [8]; at 11.0 µM 2% | [8]; at 33.0 µM 1% | [8]; at 100.0 µM 2% | [9]; at 1.2 µM -1% | [9]; at 3.7 µM 0% | [9]; at 11.0 µM 0% | [9]; at 33.0 µM 0% | [9]; at 100.0 µM 1% | [10]; [17] 7% | [11]; at 1.2 µM -4% | [11]; at 3.7 µM 0% | [11]; at 11.0 µM -1% | [11]; at 33.0 µM -2% | [11]; at 100.0 µM 2%

CCc1cccc(C(C)C)c1NC1=C([n+]2ccc(C)cc2)C(=O)c2ccccc2C1=O
active: [12]; at 100.0 µM 83% | [15]; [18] 87% | [15]; at 50.0 µM 89.1% | [15]; at 100.0 µM 81%
inactive: [12]; at 1.2 µM 2% | [12]; at 3.7 µM 5% | [12]; at 11.0 µM 12% | [12]; at 33.0 µM 42% | [13]; at 1.2 µM -2% | [13]; at 3.7 µM -2% | [13]; at 11.0 µM -4% | [13]; at 33.0 µM -3% | [13]; at 100.0 µM 6% | [14]; at 1.2 µM 0% | [14]; at 3.7 µM -1% | [14]; at 11.0 µM -1% | [14]; at 33.0 µM 4% | [14]; at 100.0 µM 11% | [15]; at 1.2 µM -2% | [15]; at 3.7 µM 0% | [15]; [17] 37% | [15]; at 11.0 µM 25% | [15]; at 33.0 µM 63% | [1]; at 1.2 µM -1% | [1]; at 3.7 µM -3% | [1]; [17] 10% | [1]; at 11.0 µM 11% | [1]; at 33.0 µM 1% | [1]; [18] 65% | [1]; at 50.0 µM 63.1% | [1]; at 100.0 µM 17% | [2]; at 1.2 µM -1% | [2]; at 3.7 µM 4% | [2]; at 11.0 µM 4% | [2]; at 33.0 µM 5% | [2]; at 100.0 µM 21% | [3]; [17] -3% | [3]; [18] 36% | [3]; at 50.0 µM 41.2% | [4]; at 1.2 µM -3% | [4]; at 3.7 µM -2% | [4]; at 11.0 µM 1% | [4]; at 33.0 µM -2% | [4]; at 100.0 µM 11% | [5]; [17] -6% | [5]; [18] 32% | [5]; at 50.0 µM 12.7% | [6]; at 1.2 µM -8% | [6]; at 3.7 µM -4% | [6]; [17] 5% | [6]; at 11.0 µM 1% | [6]; at 33.0 µM 5% | [6]; [18] 61% | [6]; at 50.0 µM 41.5% | [6]; at 100.0 µM 25% | [7]; at 1.2 µM -2% | [7]; at 3.7 µM -2% | [7]; at 11.0 µM -2% | [7]; at 33.0 µM 1% | [7]; at 100.0 µM 6% | [8]; at 1.2 µM -4% | [8]; at 3.7 µM -6% | [8]; at 11.0 µM -4% | [8]; at 33.0 µM 2% | [8]; at 100.0 µM 9% | [9]; at 1.2 µM -3% | [9]; at 3.7 µM -3% | [9]; at 11.0 µM -2% | [9]; at 33.0 µM -2% | [9]; at 100.0 µM 18% | [10]; [17] -4% | [10]; [18] 24% | [10]; at 50.0 µM 61.5% | [11]; at 1.2 µM 0% | [11]; at 3.7 µM -3% | [11]; at 11.0 µM 0% | [11]; at 33.0 µM 1% | [11]; at 100.0 µM 17%

COC(=O)C1=C(C(=O)OC)C2OC1c1cc3ccccc3cc12
inactive: [12]; at 1.2 µM 21% | [12]; at 3.7 µM 33% | [13]; at 1.2 µM 7% | [13]; at 3.7 µM 14% | [13]; at 11.0 µM 37% | [16]; at 1.2 µM 34% | [16]; at 3.7 µM 57% | [14]; at 1.2 µM 27% | [14]; at 3.7 µM 44% | [15]; at 1.2 µM 18% | [15]; at 3.7 µM 37% | [1]; at 1.2 µM 59% | [1]; at 3.7 µM 58% | [1]; [17] 58% | [2]; at 1.2 µM 18% | [2]; at 3.7 µM 24% | [2]; at 11.0 µM 66% | [5]; [17] 16% | [6]; [17] 64% | [7]; at 1.2 µM 13% | [7]; at 3.7 µM 29% | [8]; at 1.2 µM 19% | [8]; at 3.7 µM 35% | [9]; at 1.2 µM 24% | [9]; at 3.7 µM 45% | [11]; at 1.2 µM 50% | [11]; at 3.7 µM 60%
active: [12]; at 11.0 µM 79% | [12]; at 33.0 µM 97% | [12]; at 100.0 µM 98% | [13]; at 33.0 µM 97% | [13]; at 100.0 µM 99% | [16]; at 11.0 µM 79% | [16]; at 33.0 µM 93% | [16]; at 100.0 µM 96% | [14]; at 11.0 µM 93% | [14]; at 33.0 µM 99% | [14]; at 100.0 µM 99% | [15]; [17] 76% | [15]; at 11.0 µM 76% | [15]; at 33.0 µM 97% | [15]; [18] 100% | [15]; at 50.0 µM 99.6% | [15]; at 100.0 µM 98% | [1]; at 11.0 µM 86% | [1]; at 33.0 µM 99% | [1]; [18] 100% | [1]; at 50.0 µM 99.6% | [1]; at 100.0 µM 99% | [2]; at 33.0 µM 99% | [2]; at 100.0 µM 99% | [3]; [17] 92% | [3]; [18] 100% | [3]; at 50.0 µM 99.7% | [5]; [18] 99% | [5]; at 50.0 µM 99.4% | [6]; at 1.2 µM 75% | [6]; at 3.7 µM 87% | [6]; at 11.0 µM 89% | [6]; at 33.0 µM 99% | [6]; [18] 99% | [6]; at 50.0 µM 99.4% | [6]; at 100.0 µM 99% | [7]; at 11.0 µM 76% | [7]; at 33.0 µM 99% | [7]; at 100.0 µM 99% | [8]; at 11.0 µM 85% | [8]; at 33.0 µM 99% | [8]; at 100.0 µM 99% | [9]; at 11.0 µM 89% | [9]; at 33.0 µM 99% | [9]; at 100.0 µM 99% | [10]; [17] 96% | [10]; [18] 99% | [10]; at 50.0 µM 99.5% | [11]; at 11.0 µM 92% | [11]; at 33.0 µM 98% | [11]; at 100.0 µM 99%
